Rows were chosen to be rich in hits. Some 4% of all compounds tested hit in one or more screens of this group.
Rv3671c protease = inhibitors of M. tuberculosis serine protease Rv3671c; P9WHR9; inhibition, % at 5.96 µM; 320,000 tested, 0.048% active; in the data active means inhibition above about 38%;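 further: extracellular domain of Rv3671c used as enzyme; 0% = enzyme with DMSO and 100% = no enzyme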
Mtb UGM inh = blocks M. tuberculosis UGM enzyme; P9WIQ1; purified UGM, fluorescence polarization probe displacement; inhibition, % at 10 µM; 320,000 tested, 0.06% active; in the data active means inhibition above about 10%, passing the limit was not always enough
RecA splice inh = inhibitors of M. tuberculosis RecA intein splicing; P9WHJ3; cell-free RecA intein splicing, fluorescence; inhibition, % (no concentration beside the values); 290,000 tested, 0.75% active; AID 2221; in the data active means inhibition above about 30%;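 further: 0% = vehicle wells and 100% = reference inhibitor control wells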
Target sequence (P9WHJ3 whole entry, looked up, canonical isoform): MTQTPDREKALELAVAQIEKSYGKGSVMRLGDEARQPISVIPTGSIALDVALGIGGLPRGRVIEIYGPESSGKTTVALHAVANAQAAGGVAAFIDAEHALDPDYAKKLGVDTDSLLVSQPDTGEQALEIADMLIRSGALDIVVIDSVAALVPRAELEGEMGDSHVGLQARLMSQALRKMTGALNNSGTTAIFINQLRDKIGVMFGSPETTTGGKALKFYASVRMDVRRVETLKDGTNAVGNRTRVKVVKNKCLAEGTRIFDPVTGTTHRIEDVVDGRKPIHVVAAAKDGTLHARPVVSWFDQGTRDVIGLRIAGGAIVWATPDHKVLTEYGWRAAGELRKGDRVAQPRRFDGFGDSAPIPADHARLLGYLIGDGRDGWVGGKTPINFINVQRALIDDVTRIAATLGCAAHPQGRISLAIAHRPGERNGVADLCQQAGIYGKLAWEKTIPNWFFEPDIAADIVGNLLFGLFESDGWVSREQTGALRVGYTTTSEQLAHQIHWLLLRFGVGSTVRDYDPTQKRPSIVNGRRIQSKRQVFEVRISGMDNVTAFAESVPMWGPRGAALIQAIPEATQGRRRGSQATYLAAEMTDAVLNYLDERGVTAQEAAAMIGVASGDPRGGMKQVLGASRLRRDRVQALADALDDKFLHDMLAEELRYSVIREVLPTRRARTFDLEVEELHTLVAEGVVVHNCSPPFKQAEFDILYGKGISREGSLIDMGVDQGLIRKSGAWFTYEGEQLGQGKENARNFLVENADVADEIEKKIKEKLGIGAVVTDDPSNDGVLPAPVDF
Mtb betalactam = beta-lactam sensitization of Mtb H37Rv | AID 434955 | 330,000 tested, 0.27% active | M. tuberculosis H37Rv growth with meropenem, percent inhibition | inhibition, % at 25 µM; call rule not given here;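 further: growth measured after seven days incubation then overnight dye step; 0% = bacteria only wells and 100% = bacteria with antibiotic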
GDH-TPI inh = inhibits GDH-TPI coupling enzymes, artifact for Mtb FBA screen. GDH-TPI coupled enzyme counterscreen, NADH absorbance. inhibition, % at 4.8 µM. 360,000 tested, 1.2% active; in the data active means inhibition above about 30%;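 further: 0% = DMSO wells and 100% = wells lacking the enzyme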
FBA Mtb inh = inhibits M. tuberculosis FBA enzyme | P9WQA3 | purified M. tuberculosis FBA, fluorescence read-out | inhibition, % at 1 µM | 360,000 tested, 2.3% active; in the data active means inhibition above about 27%;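 further: 0% = vehicle and 100% = reference inhibitor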
* marks the source's active call; other numbers are inactive results.

`NS(=O)(=O)c1ccc(N2N=C(c3ccccc3)CC2c2ccc(Br)cc2)cc1` (stereo unspecified) gave GDH-TPI inh 9 and FBA Mtb inh 187*.
`O=C(Nc1ccccc1F)C(=Cc1sc(N2CCOCC2)nc1-c1ccccc1)C(=O)Nc1ccccc1F` gave Rv3671c protease -1, Mtb UGM inh 12*, RecA splice inh -87, Mtb betalactam -4, GDH-TPI inh 12 and FBA Mtb inh -2.
`Cc1c(CC(=O)N2C[C@H]3C[C@@H](C2)c2cccc(=O)n2C3)c(=O)oc2cc(O)c(Cl)cc12` gave Rv3671c protease -11, Mtb UGM inh 3, RecA splice inh -486, Mtb betalactam -4 and GDH-TPI inh 31*.
`NC(=S)c1cc2ccc(O)cc2oc1=O` gave RecA splice inh -152, GDH-TPI inh 16 and FBA Mtb inh active.
`COc1ccc(OC)c(S(=O)(=O)N/N=C\c2cn(CC(N)=O)c3ccccc23)c1` gave Rv3671c protease -3, Mtb UGM inh -2, RecA splice inh -2, Mtb betalactam 3, GDH-TPI inh 10 and FBA Mtb inh 1.
For C[C@H]1CN(c2ccccc2)C(=O)[C@@H]1CC(=O)Nc1ccc(Br)cc1 the results were GDH-TPI inh -1 and FBA Mtb inh -1.
Screening CN(c1ccccc1)c1ccc(/C=C(\CCC(=O)O)c2nc3ccccc3s2)cc1[N+](=O)[O-] returned Rv3671c protease -3, Mtb UGM inh 3, RecA splice inh 7, Mtb betalactam -3, GDH-TPI inh 23 and FBA Mtb inh 0.
`COc1ccc(OC)c(NC(=S)NCCN2CCOCC2)c1` gave Rv3671c protease -10, Mtb UGM inh 1, RecA splice inh -2, Mtb betalactam 0, GDH-TPI inh 0 and FBA Mtb inh -1.
`CCOC(=O)c1cc2c(nc1N)CCCC2` gave Rv3671c protease 3, Mtb UGM inh -3, RecA splice inh -2, Mtb betalactam 17, GDH-TPI inh 17 and FBA Mtb inh 139*.
COc1ccc(OC)c(-c2cc(C(=O)N3CCCc4ccccc43)no2)c1 was read as Rv3671c protease -1, Mtb UGM inh 0, RecA splice inh 0, Mtb betalactam 23, GDH-TPI inh 34* and FBA Mtb inh 2.
`COc1ccc(N=Cc2c(O)n(-c3cccc(C)n3)c(=O)c3ccccc23)c(OC)c1` gave Rv3671c protease 3, Mtb UGM inh 20*, RecA splice inh -3, Mtb betalactam 6, GDH-TPI inh 20 and FBA Mtb inh 1.
`C=C1CC(COc2ccc3c(C)c(Cl)c(=O)oc3c2)(c2ccccc2)OC1=O` (stereo unspecified) gave GDH-TPI inh 19 and FBA Mtb inh 121*.
Screening CCCOc1ccc2cc(-c3ccccn3)c(=O)oc2c1 returned Rv3671c protease 9, Mtb UGM inh -2, RecA splice inh -12, Mtb betalactam 0, GDH-TPI inh 14 and FBA Mtb inh active.
Screening O=C(Nc1ccc(C(=O)O)cc1)/C(=C/c1ccc2c(c1)OCO2)NC(=O)c1cccc(Br)c1 returned Rv3671c protease 1, Mtb UGM inh 0, RecA splice inh 1, Mtb betalactam -1, GDH-TPI inh 22 and FBA Mtb inh -3.
Screening O=C(N/N=C/c1ccc(Br)o1)c1ccc2c(c1)OCCO2 returned Rv3671c protease -2, Mtb UGM inh 0, RecA splice inh -1, Mtb betalactam 16, GDH-TPI inh 41* and FBA Mtb inh 1.
`Cc1cccc(OC(C)C(=O)N2CCN(Cc3ccc4c(c3)OCO4)CC2)c1` (stereo unspecified) gave Rv3671c protease 1, Mtb UGM inh 2, RecA splice inh 2, Mtb betalactam -26, GDH-TPI inh 26 and FBA Mtb inh 1.
O=C1OCCN1C(=O)[C@H]1[C@H](c2ccccc2)C(c2ccccc2)=NN1c1ccc(Br)cc1 was read as GDH-TPI inh 16 and FBA Mtb inh 43*.
O=C(N/N=C/c1cccs1)c1ccc(NC(=O)c2ccccc2Cl)cc1 was read as Rv3671c protease 1, Mtb UGM inh -1, RecA splice inh 0, Mtb betalactam -3, GDH-TPI inh 33* and FBA Mtb inh 0.
Screening CCN1CCN(c2cc(C)c3cc(NC(=O)c4cc(OC)cc(OC)c4)ccc3n2)CC1 returned Rv3671c protease 16, Mtb UGM inh 0, RecA splice inh 0, Mtb betalactam 38, GDH-TPI inh 34* and FBA Mtb inh 3.
Screening Cc1nc2c(S(=O)(=O)c3ccccc3)cnn2c(C)c1C returned Rv3671c protease 6, RecA splice inh -1, Mtb betalactam -7, GDH-TPI inh 0 and FBA Mtb inh 44*.
C#CCOCCOCCOCCNc1nc(N2CCN(C(=O)[C@H](C)n3cc(CCC(=O)O)nn3)CC2)nc(N2CCN(C(=O)[C@H](CCCCN)n3cc(CCCC)nn3)CC2)n1 was read as GDH-TPI inh 4 and FBA Mtb inh 1.
`O=S(=O)(Nc1cccc(-n2cnnn2)c1)c1ccccc1C(F)(F)F` gave Rv3671c protease 5, Mtb UGM inh 4, RecA splice inh 0, Mtb betalactam -3, GDH-TPI inh -11 and FBA Mtb inh 0.
Screening CC(=O)Oc1c(-c2ccco2)oc2ccccc2c1=O returned Rv3671c protease 5, Mtb UGM inh -7, RecA splice inh -97, Mtb betalactam 95, GDH-TPI inh 44* and FBA Mtb inh 22.
Screening Cc1ccc2cc(C#N)c(NCCNC(=S)NCCCN(C)C)nc2c1C returned Rv3671c protease -10, Mtb UGM inh 1, RecA splice inh -25, Mtb betalactam -2, GDH-TPI inh 3 and FBA Mtb inh 15.
CCOC(=O)/C=C/C(=O)OCC(=O)Nc1c(Cl)cccc1Cl was read as Rv3671c protease 2, Mtb UGM inh 2, RecA splice inh 2, Mtb betalactam 0, GDH-TPI inh -10 and FBA Mtb inh -4.
`CCN1C(=O)[C@H]2[C@@H](c3ccc(-c4ccc(Cl)c(Cl)c4)c(OC)c3)N3CCCC[C@@]3(C(=O)OC)[C@H]2C1=O` gave Rv3671c protease -8, Mtb UGM inh 1, Mtb betalactam -4, GDH-TPI inh 5 and FBA Mtb inh 0.
O=C(CC1Sc2ccccc2NC1=O)NNc1cc(Cl)ccc1Cl (stereo unspecified) was read as GDH-TPI inh 9 and FBA Mtb inh -1.
Screening Cc1ccc(-c2cn3cccnc3n2)cc1NC(=O)c1cccs1 returned Rv3671c protease 6, Mtb UGM inh -2, RecA splice inh -5, Mtb betalactam -4, GDH-TPI inh 18 and FBA Mtb inh active.
`COc1ccc(CNC(=O)C/C(C)=N/NC(=O)c2ccc(OC)cc2OC)cc1` gave Rv3671c protease 5, Mtb UGM inh 3, RecA splice inh 0, Mtb betalactam 9, GDH-TPI inh 5 and FBA Mtb inh 8.
For Brc1ccc2nc(-c3c[nH]c4ccccc34)cn2c1 the results were Rv3671c protease -3, Mtb UGM inh -1, RecA splice inh 4, Mtb betalactam 16, GDH-TPI inh 7 and FBA Mtb inh -2.
